# From PubChem BioAssay (NCI)
# The panel holds about 79,000 compounds, 15% with a hit somewhere; the sample as a whole holds those more often. Unmarked numbers belong to inactive results. Active and inactive are the calls of the source. Rule as the data show it: active = growth inhibition above about 70%; inactive = the rest.
# Experiment: NCI Yeast Anticancer Drug Screen. Data for the CLN2oe strain (AID 163);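 also: 0% = growth of vehicle-only control cultures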
# Conditions: S. cerevisiae CLN2oe strain, active compounds read high
# Procedure: Growth inhibition of yeast strains with defined genetic alterations is measured as a screen for potential anti-cancer activity. Selected strains with alterations in DNA damage repair or cell cycle control were exposed to compounds and growth inhibition was measured relative to vehicle treated controls. The strain used in this assay is CLN2oe
Structure (SMILES),growth inhibition (at 1.2 µM) [%],growth inhibition (at 3.7 µM),growth inhibition (at 11.0 µM),growth inhibition (at 33.0 µM),growth inhibition (at 100.0 µM)
O=[N+]([O-])c1ccc2nnnn2c1,-5,1%,-1%,-7%,1%
CSc1ccc2c(c1)C(N1CCN(C)CC1)Cc1ccccc1S2 (stereo not given),-17,5%,13%,52%,99% (active)
O=Cc1ccccc1B(O)O,-4,11%,84% (active),98% (active),99% (active)
O=C(O)/C=C\C(=O)NNc1ccc(Br)cc1,-6,96% (active),99% (active),99% (active),99% (active)
O=[N+]([O-])C(=C(NCc1ccccc1)NCc1ccccc1)C(Cl)=C(Cl)Cl,-5,-3%,6%,14%,62%
Cc1nc2ccccc2c(=O)n1NC(=O)c1ccc(CS)cc1,2,-17%,-6%,22%,95% (active)
COc1ccc(/C=C2\CCc3ccccc3C2=O)cc1OC,21,22%,29%,37%,92% (active)
O=C1c2ccccc2C2CCC1c1ccccc12 (stereo not given),2,-5%,7%,59%,98% (active)
